# In ChEMBL document CHEMBL4513216, “Probing the Open Global Health Chemical Diversity Library for Multistage-Active Starting Points for Next-Generation Antimalarials” (ACS Infect Dis, 2020):
# The campaign covered roughly 69,000 compounds. About 8,600 (12%) showed an effect of 50% or more. The sample as a whole holds a higher share of strong results than the screen did.
# System: Plasmodium berghei
# Test: Screen against P. berghei liver stage (PbLuc), transformed with Luciferase, at 10uM
# Assay type: functional, HepG2
# Settings: tested at 10 uM
row,SMILES,INHIBITION [%]
1,CCCS(=O)(=O)N1CC(=O)N(CCCc2ccccc2)CC(O)C1 (stereo unspecified),48.7
2,CCCS(=O)(=O)N1Cc2nccn2CC(Cn2cncn2)C1 (stereo unspecified),-23.1
3,CC(=O)N[C@@H]1CN(C(=O)c2cccc(C)c2)C[C@H]1O,0.19
4,NC(=O)CN1CCCC(C(=O)N2CCC(Oc3ncccn3)CC2)C1 (stereo unspecified),27.6
5,CS(=O)(=O)c1ncc(CN2CCN3CCCC3C2)n1CC1CCCCC1 (stereo unspecified),12.3
6,CCCN1CCCC1c1nc(Cc2ccc(F)cc2)no1 (stereo unspecified),23.5
7,O=C(N[C@@H]1CN(c2ncccn2)C[C@@H]2CCCO[C@@H]21)c1ccnnc1,-3.52
8,CCN(CC)c1ncc(Cl)c(C(=O)NC2CC2)n1,57.3
9,CCc1ccc(CCC(=O)NCc2nnc[nH]2)cc1,24.5
10,Cc1ccc(NCCNC(=O)C2Cc3cc(C)c(C)cc3O2)nn1 (stereo unspecified),55
11,CCC(C(=O)NCCc1ccn(-c2ccccc2)n1)N1CCCC1=O (stereo unspecified),-21
12,COc1cccc(C(O)C(=O)N(C)CCc2ccccn2)c1 (stereo unspecified),47.7
13,Cc1cncc(C2CCCN(Cc3ccncc3)C2)n1 (stereo unspecified),60.4
14,O=C(NCCn1ccnc1)C1COCC(=O)N1Cc1ccccc1 (stereo unspecified),66.1
15,CCn1cc(-n2cc3nc(N4CCOCC4)[nH]cc-3c2=O)cn1,-37.9
16,Cn1cnnc1-c1ccnc(NCc2ccc3c(c2)OCCO3)c1,42.3
17,OCCCN1CCCC1c1nc(Cc2ccc(F)cc2)no1 (stereo unspecified),14.9
18,Cc1nn(C)cc1-c1ccnc(N(C)Cc2ccc(F)cc2)n1,30.1
19,CC(C)c1noc(CN2CCN(C(=O)c3cc(Cl)ccc3F)CC2)n1,-17
20,Cc1nc(-c2ccc(Cl)s2)sc1C(=O)NC(C)(C)C(N)=O,-39.95
21,Cc1cc(C)c(CNC(=O)N2CCN(c3ccncc3)CC2)c(=O)[nH]1,-21.45
22,NC(=O)CN1CCCC(C(=O)N2CCC(O)(Cc3ccccc3)CC2)C1 (stereo unspecified),8.07

row,SMILES,INHIBITION [%]
1,Cc1noc(C)c1CNCc1c(C(C)C)nn(C)c1N1CCOCC1,34.5
2,COc1ccc(CNCc2cn(C)nc2C)cc1,24.8
3,O=C(c1cccc(C(F)(F)F)c1)N1CC(=O)N(C2CCC2)CC(O)C1 (stereo unspecified),21.5
4,CC(C)(O)CCc1ccc(C(=O)N2CCN(CC(F)(F)F)CC2)cc1,52.6
5,CN(C)C1CCN(Cc2cnc(S(C)(=O)=O)n2CC2CCCCC2)C1 (stereo unspecified),81.6
6,O=C(CCc1nc2ccccc2[nH]1)NC1CCOC2(CCOCC2)C1 (stereo unspecified),47.6
7,N#Cc1ccc(CN2CCC(CN3CCOCC3)C2)cc1 (stereo unspecified),-11.9
8,CCCS(=O)(=O)NCc1cccnc1OCc1ccccc1,50.4
9,CC(C)c1cc(C(=O)N2CCCC(c3cc(=O)nc4n3CCC4)C2)no1 (stereo unspecified),18.4
10,CC(C)=CCN1CCc2onc(-c3ccc(F)c(F)c3)c2C1,5.78
11,Cc1cc(C2CCCN(Cc3cccnc3)C2)n[nH]1 (stereo unspecified),59.1
12,Cc1ncc2c(c1C(=O)O)CCN(c1ncc(F)cn1)C2,7.24
13,O=C(NCc1ncc[nH]1)c1c(F)cccc1I,25.5
14,Cc1cnc(CNC(=O)N(CCCO)C2CCc3ccccc32)s1 (stereo unspecified),38.5
15,Cn1cnnc1-c1ccnc(NCc2ccccc2)c1,57.7
16,CCOC(=O)[C@]12CCCN(Cc3nccs3)C[C@H]1CN(C(C)C)C2,76.4
17,CCN1CCC(NC(=O)Cc2csc(C(C)(C)C)n2)CC1,50.5
18,COc1ncccc1CNC(=O)N1CCCC1c1ccsc1 (stereo unspecified),-24.2
19,CN(C)c1ncnc2c1CCN(S(=O)(=O)c1cccc3nsnc13)C2,31.6
20,O=C1COC2(CCN(C(=O)c3ccco3)CC2)CN1Cc1ccccn1,28.2
21,Cc1ccc(S(=O)(=O)Nc2c(C)nn(C)c2C)cc1C,45.7
22,NCc1cccc(-c2cccnc2C(=O)NCCN2CCOCC2)c1,25.8

row,SMILES,INHIBITION [%]
1,N#CC1(c2ccccc2)CCN(C(=O)CN2C(=O)CCNC2=O)CC1,30.1
2,Cc1ccc(N2CC[C@H]3OCC[C@@]3(C(=O)NC(C)C)C2)nn1,35.1
3,Cc1c2ncn(CC(=O)N(C)C)c(=O)c2nn1C,0
4,O=S1(=O)NC2(CCCN(Cc3ccc(Cl)cc3)C2)COc2ccccc21 (stereo unspecified),27.5
5,CNc1nc(CNC(=O)Nc2cccc(Cl)c2Cl)cs1,-15.467
6,Cc1cc(C(=O)NCC(F)(F)F)c2c(C3CCCN3)noc2n1 (stereo unspecified),30.8
7,Cc1c(I)cccc1C(=O)NCC1(CO)CC1,-4.86
8,CNc1nc(C(=O)N2CCN(c3cc(C)nc(C)c3)CC2)cs1,34.9
9,CCc1nc(CN2CCN(C(=O)Cc3c(C)noc3C)CC2)cs1,50.4
10,CCc1ccc(CN2CCC3(CC2)C(=O)N(C)CCN3CC2CC2)cc1,-17.1
11,COCCOc1ccccc1C(=O)NCCN(C)C(C)C,4.52
12,COCCN1CCN(CCS(C)(=O)=O)CC1C (stereo unspecified),-73.1
13,O=C(c1ccc(CN2CCCCC2)cc1)N1Cc2cnn(CCO)c2C1,30.3
14,Cc1cc(C(=O)NCC(F)(F)F)c2c(C3CCNCC3)noc2n1,64
15,CC(C)n1ncc2cc(NC(=O)N3CCC(CO)CC3)cnc21,29.7
16,CC(C)(C)c1oc(C(N)=O)cc1CN1CCCCC1CN1CCOCC1 (stereo unspecified),48.5
17,CCOC(=O)c1sc2ccsc2c1CNC(=O)COC,19.933
18,Cc1cccc(C(C)C)c1NC(=O)NCCN(C(C)C)C(C)C,56
19,Cc1ccc(-c2cc(CN3CCOC(Cn4cncn4)C3)on2)cc1 (stereo unspecified),24.6
20,COCCN1CCCC12CCN(Cc1cncn1C)CC2,49.1
21,COc1cc(F)ccc1CC(=O)N1CC[C@H]2C(=O)NCCO[C@H]2C1,52.1
22,COc1c(Br)c(CC2CC(CO)=NO2)c(Br)c2c1OCO2 (stereo unspecified),42.4

row,SMILES,INHIBITION [%]
1,Cc1cccc(I)c1C(=O)NCc1ncc[nH]1,8.08
2,CCN(c1cc(C)cc(C)c1)S(=O)(=O)c1cc(C(=O)O)cs1,42.9
3,CCOC(=O)[C@]12CCCN(Cc3nccs3)C[C@H]1CN(S(C)(=O)=O)C2,5.96
4,Cn1cc(C(=O)N2CCC(c3ncc[nH]3)CC2)cn1,14
5,COc1ccc(CN2CCc3[nH]nc(C(=O)N(C)C)c3C2)cc1,21.1
6,OCCN1CCC(c2cncc(-c3cccc(Cl)c3)n2)CC1,23.2
7,O=C1CC(NCc2ncc[nH]2)CN1CCc1cccc(Cl)c1 (stereo unspecified),39.9
8,CCCn1cc(CN2CCCC2c2cccc(-n3ccnc3)n2)cn1 (stereo unspecified),15.9
9,COc1ccc2nnc(CCCC(=O)NCc3ccccc3)n2n1,44.4
10,CN(CCc1ccccn1)C(=O)CCC1CCCN(c2ccncc2)C1 (stereo unspecified),26.8
11,Cc1c(I)cccc1C(=O)NCc1ncc[nH]1,57
12,Clc1cnccc1N1CCC(OC2CCOCC2)CC1,48.5
13,COC(=O)c1ccc(CCn2cnc(C#N)n2)cc1,13.8
14,Fc1cnc(N2CCOC3(CCN(Cc4cccs4)CC3)C2)nc1,48.4
15,NC(=O)N1CCCN(C2CCc3ccc(F)cc32)CC1 (stereo unspecified),84.2
16,CCn1cc(CNCC(c2ccc(C)s2)N2CCOCC2)cn1 (stereo unspecified),14.9
17,CN(C)S(=O)(=O)N1C[C@@H](OCc2cccnc2)[C@H]2OCCC[C@H]21,11.6
18,Cn1cc(NC(=O)c2cc3c(s2)CCCC3)cn1,-179
19,Cc1cc(C)n(Cc2cccc(C(=O)N3CCOCC3(C)C)c2)n1,-4.23
20,N#Cc1cc(Cl)ccc1N1CCOC(C(N)=O)C1 (stereo unspecified),32.5
21,CN(C)C(=O)c1cnn2c1OCCC2,60.6
22,Fc1ccccc1-c1noc2c1CN(CCN1CCOCC1)CC2,34.5

row,SMILES,INHIBITION [%]
1,O=C(CCn1cncn1)NCC(c1ccco1)N1CCCCC1 (stereo unspecified),3.73
2,CN(Cc1cnn(C)c1)c1nccc(-c2cc(C(=O)O)ccn2)n1,33
3,CC[C@H](C)[C@H](NC(=O)c1ccc(-n2cnnn2)cc1)C(=O)OC,61.2
4,c1ccc(CN2CCOC3(CCN(c4ncccn4)CC3)C2)nc1,14.2
5,COc1ccc(OC)c(-n2c(COC(C)C)n[nH]c2=O)c1,45.4
6,CCc1nc(CN2CCC(C(=O)N(C)C)CC2)cs1,11.8
7,CC1CCCN(Cc2ccc(CNC(=O)NCc3ccncc3)cc2)C1 (stereo unspecified),22.5
8,O=C(NCc1ccco1)[C@H]1CC[C@@H]2[C@@H](CCN2Cc2nccs2)O1,-30.1
9,CCOC(=O)[C@]12CCCN(Cc3cccs3)C[C@H]1CN(CC(C)C)C2,60.3
10,CC(Cn1cccn1)NC(=O)Nc1nncs1 (stereo unspecified),-39.7
11,CC(O)CN(C)C(=O)CCNC(=O)OC(C)(C)C (stereo unspecified),44.9
12,CCOC(=O)Cc1cs/c(=N/C(=O)COc2cnc(C)cc2O)[nH]1,-1.45
13,COC[C@@]12CC[C@@H](N3CCOCC3)C[C@H]1CCN(c1ncccc1Cl)C2,13.5
14,Cc1csc(N2CCCN(C(=O)c3csc(C)n3)CC2)n1,37.9
15,CCC(C(=O)Nc1ccc2cn(CC)nc2c1)N1CCCC1=O (stereo unspecified),54.5
16,NC(=O)CN1CC(c2nc(C3CC3)no2)C1,19.8
17,Cc1ccc(OCCCNC(=O)C(C)Sc2nncn2C)cc1 (stereo unspecified),50.8
18,COc1cc(NCc2ccncc2)c(-c2nn[nH]n2)cc1OC,-34.6
